This is a sample that favours compounds with a hit; in the whole collection about 2.1% have one here.
YB-1 expression = YB-1 expression inhibition | delta delta Cp (YB-1 minus CDIP) (concentration not given with the values) | actives 0.37% (n = 30,000) | U2OS, qRT-PCR YB-1 vs CDIP delta delta Cp, 16 h; stronger effect = higher value; zero = DMSO, each unit about twofold;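 active = delta delta Cp rounded down to an integer at or above 3, about 3 SD of DMSO wells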;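 note: higher means less YB-1 transcript or more CDIP transcript relative to DMSO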
ROS inducer = cancer cell ROS induction; U2OS ROS induction, H2DCF-DA fluorescence; ROS induction (% of piperlongumine), % at 10 µM; actives 2% (n = 46,000); AID 624156; in the data active = ROS induction above about 79%, passing the limit was not always enough
Of the large screens only hits and unclear results are named; the others gave an inactive call.

COC(=O)C1=C(C)NC2=C(C(=O)CC(c3ccccc3)C2)C1c1ccccc1OC(C)C (stereo unspecified)	none
CCOc1ccc(NC(=O)N(CCC(C)C)C(C)c2cccs2)cc1 (stereo unspecified)	none (no result: YB-1 expression)
CCOC(=O)C1(O)c2ccccc2NC(=O)N1C (stereo unspecified)	none (no result: YB-1 expression)
C[C@@H]1CN([C@H](C)CO)C(=O)c2cc(NC(=O)Cc3ccccc3)ccc2O[C@H]1CN(C)Cc1ccc(Oc2ccccc2)cc1	none
CNc1[nH]cnc(=S)c1N	none
Cc1ccc(CSc2nnc(-n3c(=O)c(C#N)cc4c(=O)n5ccccc5nc43)s2)cc1	ROS inducer 189.1 (no result: YB-1 expression)
COC(CNC(=O)c1cnn2c(C)c(Cc3c(C)cc(C)cc3C)c(C)nc12)OC	none (no result: YB-1 expression)
C[C@@H]1CCCCO[C@H](CN(C)C(=O)Nc2ccc3c(c2)OCO3)[C@@H](C)CN([C@H](C)CO)C(=O)c2cc(NC(=O)CCC(F)(F)F)ccc2O1	none
CCc1ccc(-c2cn3c4ccccc4nc3n2CCN2CCOCC2)cc1	ROS inducer 89 (no result: YB-1 expression)
Cc1ccc(C)c(NC(=O)C(C)n2sc3ccccc3c2=O)c1 (stereo unspecified)	none (no result: YB-1 expression)
O=C(NCc1ccc(Cl)cc1)c1sc2ccccc2c1Cl	none (no result: YB-1 expression)
COc1cccc(S(=O)(=O)N(C)C[C@@H]2Oc3ncc(C#Cc4ccc(OC)c(OC)c4)cc3C(=O)N([C@H](C)CO)C[C@@H]2C)c1	none
C[C@H]1CN([C@@H](C)CO)C(=O)c2cccc(NC(=O)Nc3ccc(F)cc3)c2O[C@@H]1CN(C)Cc1ccc2c(c1)OCO2	none
C[C@H](CO)N1C[C@H](C)[C@H](CN(C)Cc2cccc(C(F)(F)F)c2)Oc2ncc(-c3ccccc3)cc2C1=O	none
COc1ccc([Si](C)(C)[C@@H]2[C@@H](CCO)O[C@]3(C(=O)N(Cc4ccc(N5CCOC5=O)cc4)c4ccccc43)[C@H]2C)cc1	ROS inducer 239.6
Cc1nc(-c2ccccc2)sc1C(=O)C1C(=O)C(=O)N(CCCN2CCOCC2)C1c1cccs1 (stereo unspecified)	ROS inducer 115 (no result: YB-1 expression)
NC(=O)CSc1ccc(-c2cccs2)nn1	none (no result: YB-1 expression)
CCCn1c(=S)[nH]c2cc(C(=O)NCc3ccccc3)ccc2c1=O	none (no result: YB-1 expression)
COc1ccc(C)cc1N(CC(=O)Nc1cccc(Cl)c1Cl)S(C)(=O)=O	ROS inducer 85 (no result: YB-1 expression)
C[C@H]1CN([C@@H](C)CO)C(=O)Cc2cc(N(C)C)ccc2O[C@H]1CN(C)Cc1ccc(C(=O)O)cc1	none
COc1ccc(-n2cnc3nc(C)c(C(=O)/C=C/N(C)C)c(-c4ccccc4)c32)cc1	none (no result: YB-1 expression)
CCCc1c(C(=O)OCC)c(C(=O)OCC)c2c(-c3ccccc3)nc(N3CCOCC3)nn12	YB-1 expression 3.2, ROS inducer 114
COc1ccc([Si](C)(C)[C@H]2[C@H](CCO)O[C@@]3(C(=O)N(Cc4ccc(NC(C)=O)cc4)c4ccccc43)[C@@H]2C)cc1	none
C[C@H]1CN([C@@H](C)CO)C(=O)Cc2cc(NC(=O)Nc3ccc4c(c3)OCO4)ccc2O[C@H]1CN(C)C(=O)Nc1ccc2c(c1)OCO2	none
COc1cc(Cl)c(/C=N\NC(=O)CCCCC(=O)NO)c(Cl)c1OC	none
C[C@@H]1CN([C@@H](C)CO)C(=O)c2cc(NC(=O)Cc3ccccc3)ccc2O[C@@H]1CN(C)Cc1ccc(-c2ccccc2)cc1	none
CC(C)(C)c1ccc(-c2noc(CCn3c(=O)oc4ccccc43)n2)cc1	none (no result: YB-1 expression)
CC12CCC(C(=O)N3NC(=O)[C@@H](c4ccccc4)[C@@H]3c3ccccc3)(OC1=O)C2(C)C (stereo partly specified)	none
Cc1ccc(-c2nnc(N3CCOCC3)c3ccccc23)cc1S(=O)(=O)NC(C)(C)CO	none (no result: YB-1 expression)
COc1ccc(CNC(=O)C2c3ccccc3C(=O)N(C)C2c2cccs2)cc1 (stereo unspecified)	none (no result: YB-1 expression)
COc1ccc(-c2nc(SCC(=O)N(C3CCCCC3)C3CCCCC3)n[nH]2)cc1	none (no result: YB-1 expression)
Cn1c(SCCCN2C(=O)c3cccc4cccc(c34)C2=O)nnc1-c1cccs1	none (no result: YB-1 expression)
C[C@H](CO)N1C[C@H](C)[C@H](CN(C)S(=O)(=O)c2cccs2)Oc2ncc(C#Cc3ccc(F)cc3)cc2C1=O	none
O=C1NCCN1CCN(CC(O)c1ccccc1)CC(O)c1ccccc1 (stereo unspecified)	none (no result: YB-1 expression)
C[C@@H]1CN([C@H](C)CO)C(=O)Cc2cc(NS(=O)(=O)c3ccc(F)cc3)ccc2O[C@@H]1CN(C)Cc1ccc(Oc2ccccc2)cc1	none
COc1ccc(-n2c(SCCCN3C(=O)c4cccc5cccc(c45)C3=O)nnc2-c2ccncc2)cc1	ROS inducer 88 (no result: YB-1 expression)
CCc1nc2sc3c(NCCc4ccccc4)ncnc3c2c2c1CCCC2	none (no result: YB-1 expression)
CNC(=O)CCCn1nc(C)c2sc3ccccc3c2c1=O	none (no result: YB-1 expression)
S=C(c1nc2ccccc2[nH]1)N1CCOCC1	YB-1 expression 5.2
CCc1ccc(CNC(=O)c2ccc3c(c2)ncn3C2CCCC2)cc1	none (no result: YB-1 expression)
C[C@@H]1CN([C@@H](C)CO)C(=O)c2cc(NC(=O)NC3CCCCC3)ccc2O[C@H]1CN(C)Cc1ccc(Oc2ccccc2)cc1	none
CN(C(=O)CSc1nncn2c1cc1sccc12)c1ccccc1	none (no result: YB-1 expression)
CC(C)OC(=O)Cc1csc(-c2ccc(Oc3ccc(C(F)(F)F)cn3)cc2)n1	none (no result: YB-1 expression)
Cc1ccc(S(=O)(=O)c2cc3c(=O)n4ccccc4nc3n(Cc3ccccc3)c2=N)cc1	none (no result: YB-1 expression)
N#Cc1cc2c(nc1SCCS(=O)(=O)c1nc3ccccc3s1)CCCC2	none (no result: YB-1 expression)
CS/C(NCC1CC1)=C(/C#N)C(=O)c1ccc(Cl)cc1	ROS inducer 196
C[C@H](CO)N1C[C@H](C)[C@H](CN(C)S(=O)(=O)c2cn(C)cn2)Oc2ncc(C#Cc3ccc(C(F)(F)F)cc3)cc2C1=O	none
O=C(CCCc1ccccc1)NCCc1cn2ccccc2n1	none (no result: YB-1 expression)
C[C@@H]1CN([C@H](C)CO)C(=O)c2cccc(NC(=O)CCCCCC(=O)Nc3ccccc3N)c2O[C@H]1CN(C)Cc1ccc(-c2ccccc2)cc1	ROS inducer 126
O=C(NC1=NCCS1)Nc1ccc2snnc2c1	none (no result: YB-1 expression)
CC1NC(=O)C(C#N)=C(SCc2ccccc2)S1 (stereo unspecified)	ROS inducer 93.3
C=C1C(=O)O[C@H]2C1CCC(=C)[C@@H]1C[C@H](OC(=O)C=C(C)C)C(=C)[C@@H]12 (stereo partly specified)	none
CCn1c(SCC(=O)Nc2ccccc2)nc2ccc(I)cc2c1=O	ROS inducer 108.7 (no result: YB-1 expression)
COc1ccccc1C(=O)C1C(=O)NC2(C)CC1c1cc(Cl)ccc1O2 (stereo unspecified)	none (no result: YB-1 expression)
C=CCN1C(=O)/C(=C/c2cc(C)n(CCOC)c2C)C(=O)NC1=S	ROS inducer 102.5
Cc1ccc(Nc2nnc(-c3ccc(C)c(S(=O)(=O)NCC4CCCO4)c3)c3ccccc23)cc1 (stereo unspecified)	ROS inducer 216.0
Cc1ccc(OCCN2CCN(c3cc(C)c(C#N)c4nc5ccccc5n34)CC2)cc1	ROS inducer 100 (no result: YB-1 expression)
Cc1nc(-c2ccccc2)sc1C(=O)C1C(=O)C(=O)N(CCCN2CCOCC2)C1c1ccco1 (stereo unspecified)	none (no result: YB-1 expression)
CC(=O)N1CCN(c2ccc([N+](=O)[O-])c(NCc3cccnc3)c2)CC1	none (no result: YB-1 expression)
Cc1cc(C)c(N(CC(O)Cn2c3ccccc3c3ccccc32)S(C)(=O)=O)c(C)c1 (stereo unspecified)	none (no result: YB-1 expression)
COc1cc(C(=O)NCCC(=O)N2CCN(C)CC2)cc(OC)c1OC	none (no result: YB-1 expression)
COc1cc(CN2CCCC(C(=O)N3CCCCCC3)C2)ccc1OCc1ccccc1 (stereo unspecified)	none (no result: YB-1 expression)
CC(Sc1ccc(Cl)cc1)C(=O)NCc1ccncc1 (stereo unspecified)	none (no result: YB-1 expression)
C[C@@H]1CN([C@H](C)CO)C(=O)Cc2cc(N(C)C)ccc2O[C@@H]1CN(C)Cc1ccc(Oc2ccccc2)cc1	none
CCC(Cc1ccccc1)NS(=O)(=O)c1ccc2c(c1)CC(C)N2C(=O)C1CC1 (stereo unspecified)	none (no result: YB-1 expression)
CN/C(=C/[N+](=O)[O-])NCCSCc1csc(CN(C)C)n1	YB-1 expression 3.8
Cc1cccc(C)c1NC(=O)COc1ccc2cc(-c3ccccc3)c(=O)oc2c1	none (no result: YB-1 expression)
CCn1c(=N)c(S(=O)(=O)c2ccccc2)cc2c(=O)n3ccccc3nc21	ROS inducer 94 (no result: YB-1 expression)
Cc1cccc(CN(C)C[C@@H]2Oc3ncc(-c4cccc(C(F)(F)F)c4)cc3C(=O)N([C@H](C)CO)C[C@@H]2C)c1	ROS inducer 104
CC(=O)c1ccc(NC(=O)CSc2ncnc3c2sc2nc4c(cc23)COC(C)(C)C4)cc1	none (no result: YB-1 expression)
CC(C)NC(=O)N(C)C[C@H]1Oc2c(NC(=O)Nc3ccc4c(c3)OCO4)cccc2C(=O)N([C@@H](C)CO)C[C@H]1C	ROS inducer 90.1
CC(C)OC(=O)CSc1nc(-c2cccs2)cc(C(F)(F)F)c1C#N	none (no result: YB-1 expression)
Clc1ccccc1/C=C/C=Nc1ccc(N2CCOCC2)cc1	ROS inducer 128.5
